Assay [1] in a line: ATG_PBREM_CIS: Attagene CIS-FACTORIAL HepG2 Assay for human Phenobarbital-responsive Enhancer Module (PBREM) (AID 2282955). As to conditions: HepG2 PBREM cis-reporter, Attagene multiplexed transcription; actives raise or lower the signal. An outline of the steps:
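Cells were transfected with cis-element reporter units and treated for 24 h, after which RNA was extracted and reporter transcripts measured by RT-PCR and capillary electrophoresis.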

For assay [2], the target named is Paired box protein Pax-6 (Homo sapiens) (UniProt P26367). The assay can be described thus: ATG_Pax6_CIS: Attagene CIS-FACTORIAL HepG2 Assay for human Paired Box 6 (PAX6) (AID 2282956). To be noted: HepG2 CIS-FACTORIAL PAX6 reporter transcription, RNA readout; actives raise or lower the signal. The method, boiled down: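 DMSO-referenced bidirectional fits of reporter mRNA fluorescence; HepG2 with transient cis-promoter MRTUs, 24 h post-dose, RT-PCR plus capillary electrophoresis detection.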
Sequence of Paired box protein Pax-6 (Homo sapiens) (P26367 whole entry, looked up): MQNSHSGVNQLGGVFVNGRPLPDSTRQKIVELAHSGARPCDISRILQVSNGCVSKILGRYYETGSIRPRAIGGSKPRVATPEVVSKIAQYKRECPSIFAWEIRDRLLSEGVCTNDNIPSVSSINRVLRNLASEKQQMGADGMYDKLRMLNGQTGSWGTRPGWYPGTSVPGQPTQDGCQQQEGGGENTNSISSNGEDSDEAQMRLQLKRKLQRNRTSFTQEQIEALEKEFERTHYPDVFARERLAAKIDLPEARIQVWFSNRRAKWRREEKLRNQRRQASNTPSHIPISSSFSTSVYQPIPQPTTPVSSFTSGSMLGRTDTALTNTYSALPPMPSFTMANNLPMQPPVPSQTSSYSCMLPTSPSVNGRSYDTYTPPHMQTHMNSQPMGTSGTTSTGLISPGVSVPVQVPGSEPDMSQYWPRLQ

The nature of assay [3]: ATG_PXRE_CIS: Attagene CIS-FACTORIAL HepG2 Assay for human Pregnane X Receptor Element (PXRE) (AID 2282957). To be noted: HepG2 Attagene CIS-FACTORIAL PXRE reporter, mRNA; actives raise or lower the signal. An outline of the steps:
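After a 24 h chemical incubation, total RNA from transfected HepG2 cells was reverse-transcribed and reporter cDNA amplified, FAM-labeled, HpaI-digested and sized by capillary electrophoresis. DMSO served as baseline for bidirectional curve fitting.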

Assay [4] in a line: ATG_PPRE_CIS: Attagene CIS-FACTORIAL HepG2 Assay for human Peroxisome Proliferator-activated Response Element (PPRE) (AID 2282958). To be noted: HepG2 PPRE cis-element reporter, Attagene transcription factor profiling; actives raise or lower the signal. An outline of the steps:
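In this cell-based multiplex, a PPRE cis element drives a reporter sequence in transiently transfected HepG2 cells. Following 24 h treatment, labeled cDNA amplicons are sized and quantified by capillary electrophoresis, with DMSO defining baseline.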

A short description of assay [5]: ATG_RORE_CIS: Attagene CIS-FACTORIAL HepG2 Assay for human RAR-related Orphan Receptor Element (RORE) (AID 2282959). To be noted: HepG2 Attagene cis-factorial RORE reporter, mRNA; actives raise or lower the signal. An outline of the steps:
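Endogenous factor activity at a cis response element is read as reporter transcript levels in HepG2 cells, 24 h post-dose. Transcripts are quantified by RT-PCR with capillary electrophoresis, and data fitted in both directions against DMSO.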

The nature of assay [6]: ATG_Sox_CIS: Attagene CIS-FACTORIAL HepG2 Assay for human SRY-box transcription factor (SOX) (AID 2282960). To be noted: HepG2 Attagene cis-factorial SOX reporter, mRNA; actives raise or lower the signal. The method, boiled down: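 Measures mRNA induction of a SOX1-associated reporter in HepG2 after 24 h dosing. Fluorescently labelled RT-PCR fragments are separated by capillary electrophoresis, and gain or loss relative to DMSO control is fitted.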

The target in assay [7] is Transcription factor Sp1 (Homo sapiens) (UniProt P08047). In words: ATG_Sp1_CIS: Attagene CIS-FACTORIAL HepG2 Assay for human Specificity Protein 1 (Sp1) (AID 2282961). To be noted: HepG2 Sp1 cis-reporter transcription, actives raise or lower the signal. An outline of the steps: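 Cells: HepG2, transiently transfected with cis-regulated multiplexed reporters. Exposure: 24 h. Detection: reporter transcripts amplified, fluorescently labeled, restriction-digested and sized by capillary electrophoresis. Analysis: bidirectional fit relative to DMSO.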
Sequence of Transcription factor Sp1 (Homo sapiens) (P08047 whole entry, looked up): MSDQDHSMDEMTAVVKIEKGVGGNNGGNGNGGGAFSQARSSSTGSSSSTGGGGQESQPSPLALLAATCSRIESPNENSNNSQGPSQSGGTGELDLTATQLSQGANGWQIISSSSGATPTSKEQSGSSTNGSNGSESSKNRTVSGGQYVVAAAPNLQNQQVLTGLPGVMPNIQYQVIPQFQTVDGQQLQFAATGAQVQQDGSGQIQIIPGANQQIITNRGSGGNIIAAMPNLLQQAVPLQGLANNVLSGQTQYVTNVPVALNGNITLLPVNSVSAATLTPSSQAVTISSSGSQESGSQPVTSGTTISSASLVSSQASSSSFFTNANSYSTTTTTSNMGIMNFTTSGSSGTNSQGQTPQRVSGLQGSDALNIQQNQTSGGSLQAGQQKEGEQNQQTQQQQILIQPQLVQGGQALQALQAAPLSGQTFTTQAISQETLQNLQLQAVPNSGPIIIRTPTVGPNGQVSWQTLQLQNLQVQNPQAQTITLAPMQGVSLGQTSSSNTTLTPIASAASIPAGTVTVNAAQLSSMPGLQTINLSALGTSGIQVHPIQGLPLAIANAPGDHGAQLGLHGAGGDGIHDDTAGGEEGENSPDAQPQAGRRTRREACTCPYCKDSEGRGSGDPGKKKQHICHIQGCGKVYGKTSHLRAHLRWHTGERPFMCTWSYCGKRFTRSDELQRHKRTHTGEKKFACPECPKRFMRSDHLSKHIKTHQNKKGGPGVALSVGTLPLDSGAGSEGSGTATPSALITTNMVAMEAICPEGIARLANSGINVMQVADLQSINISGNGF

The nature of assay [8]: ATG_SREBP_CIS: Attagene CIS-FACTORIAL HepG2 Assay for human Sterol Regulatory Element Binding (SREBP) (AID 2282962). To be noted: HepG2 Attagene cis-factorial SREBP reporter, mRNA; actives raise or lower the signal. The method, boiled down: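 In this cis-format assay, HepG2 liver cells express reporters controlled by promoter elements responsive to native transcription factors. Exposure lasts 24 h; reporter mRNA fluorescence from capillary electrophoresis gives the signal, fitted bidirectionally against DMSO.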

Assay [9] in a line: ATG_TA_CIS: Attagene CIS-FACTORIAL HepG2 Assay for human TA Basal Promoter (AID 2282964). As to conditions: HepG2 Attagene CIS-factorial TA basal promoter reporter; actives raise or lower the signal. The method, boiled down: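 Read-out: fluorescent reporter-transcript fragments resolved by capillary electrophoresis after RT-PCR and HpaI digestion. Source: HepG2 cells carrying transiently transfected multi-reporter cis constructs, treated 24 h. Endpoint fitted bidirectionally relative to DMSO.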

A short description of assay [10]: ATG_TCF_b_cat_CIS: Attagene CIS-FACTORIAL HepG2 Assay for human T-Cell-Factor with beta-catenin (TCF/b-cat) (AID 2282965). As to conditions: HepG2 TCF/beta-catenin cis-reporter transcription, actives raise or lower the signal. An outline of the steps: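 HepG2, transient MRTU transfection, cis-element-driven reporters (endogenous TFs). 24 h compound exposure. Readout: reporter mRNA by RT-PCR + 6-FAM primer extension, HpaI digest, capillary electrophoresis. Gain/loss fit vs DMSO baseline.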

A short description of assay [11]: ATG_TAL_CIS: Attagene CIS-FACTORIAL HepG2 Assay for human TAL Basal Promoter (AID 2282966).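 Also: background control endpoint measuring basal TAL promoter reporter mRNA not a specific factor.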 To be noted: HepG2 Attagene cis-factorial TAL promoter reporter; actives raise or lower the signal. The method, boiled down:
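Basal-promoter background-control endpoint from a multiplexed HepG2 reporter panel. Cells were exposed 24 h, then reporter mRNA was read by RT-PCR/CE fluorescence and fitted in both directions relative to DMSO.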

Assay [12] can be described thus: ATG_TGFb_CIS: Attagene CIS-FACTORIAL HepG2 Assay for human Transforming Growth Factor (TGF) (AID 2282967). As to conditions: HepG2 Attagene CIS TGFb reporter, mRNA transcription; actives raise or lower the signal. An outline of the steps: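 Transient MRTU transfection of HepG2 (FuGene 6). Dose 24 h. TriZol RNA, oligo(dT) RT, PCR, 6-FAM primer extension, HpaI cut, CE. Bidirectional fit, DMSO = baseline.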

Assay [13] is described as follows: ATG_VDRE_CIS: Attagene CIS-FACTORIAL HepG2 Assay for human Vitamin D Receptor Element (VDRE) (AID 2282968). As to conditions: HepG2 VDRE cis-reporter transcription, actives raise or lower the signal. An outline of the steps:
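Transient MRTU transfection of HepG2, 24 h compound exposure. Readout: reporter transcripts via RT-PCR and capillary electrophoresis, fluorescence. Bidirectional fit vs DMSO.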

Assay [14] has as its target Nuclear receptor subfamily 1 group I member 3 (Homo sapiens) (UniProt Q14994). The assay can be described thus: ATG_CAR_TRANS: Attagene TRANS-FACTORIAL HepG2 Assay for human Constitutive Androstane Receptor (CAR) (AID 2282969; active = hit-call score of the fitted dose curve at least 0.9, where 1 is the maximum;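 also: activators raise reporter mRNA above DMSO so AC50 marks induction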). To be noted: HepG2 Attagene TRANS-FACTORIAL CAR reporter. The method, boiled down:
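Transiently transfected HepG2, multiplex TRANS reporters (CAR-Gal4 chimera driving GAL4-UAS reporter). 24 h dosing. Readout: reporter transcript by RT-PCR + capillary electrophoresis, fluorescence intensity; positive direction vs DMSO.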

The target in assay [15] is Estrogen receptor (Homo sapiens) (UniProt P03372). In words: ATG_ERa_TRANS: Attagene TRANS-FACTORIAL HepG2 Assay for human Estrogen Receptor alpha (ERa) (AID 2282970; active = hit-call score of the fitted dose curve at least 0.9, where 1 is the maximum). As to conditions: HepG2 Attagene TRANS ERa GAL4 reporter, mRNA. An outline of the steps: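 Gal4-fusion ERa transactivation, measured as reporter transcript level in transiently transfected HepG2 cells. Exposure 24 h; RT-PCR plus capillary electrophoresis with fluorescence detection.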
Sequence of Estrogen receptor (Homo sapiens) (P03372 whole entry, looked up, the tested form may be a part): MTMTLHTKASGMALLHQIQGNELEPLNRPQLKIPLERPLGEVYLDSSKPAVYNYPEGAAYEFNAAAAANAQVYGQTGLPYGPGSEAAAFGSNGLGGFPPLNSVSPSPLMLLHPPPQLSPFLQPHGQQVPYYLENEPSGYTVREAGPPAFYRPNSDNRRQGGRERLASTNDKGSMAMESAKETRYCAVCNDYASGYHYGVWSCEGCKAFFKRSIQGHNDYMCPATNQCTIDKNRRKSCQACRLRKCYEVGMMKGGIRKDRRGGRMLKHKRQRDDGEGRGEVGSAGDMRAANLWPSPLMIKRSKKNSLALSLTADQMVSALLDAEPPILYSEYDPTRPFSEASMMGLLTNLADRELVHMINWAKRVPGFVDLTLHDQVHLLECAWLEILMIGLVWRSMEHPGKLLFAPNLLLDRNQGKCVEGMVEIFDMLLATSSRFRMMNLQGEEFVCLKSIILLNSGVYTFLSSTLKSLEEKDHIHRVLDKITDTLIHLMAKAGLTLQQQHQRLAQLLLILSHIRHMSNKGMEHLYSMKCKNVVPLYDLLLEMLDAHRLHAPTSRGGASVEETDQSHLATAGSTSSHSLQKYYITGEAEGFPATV

Assay [16] concerns the target X-box-binding protein 1 (Homo sapiens) (UniProt P17861). In words: ATG_Xbp1_CIS: Attagene CIS-FACTORIAL HepG2 Assay for human X-box Binding Protein 1 (XBP1) (AID 2282972). To be noted: HepG2 XBP1 cis-element reporter, Attagene multiplex; actives raise or lower the signal. An outline of the steps:
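Changes in reporter transcript abundance, read by RT-PCR and capillary electrophoresis, reflect endogenous transcription factor activity. Transfected HepG2 cells received compound for 24 hours; DMSO defined baseline for bidirectional analysis.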

Assay [17] can be described thus: ATG_GAL4_TRANS: Attagene TRANS-FACTORIAL HepG2 Assay for GAL4 (Internal Marker) (AID 2282976; active = hit-call score of the fitted dose curve at least 0.9, where 1 is the maximum). As to conditions: HepG2 Attagene TRANS GAL4 internal marker reporter. An outline of the steps: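 Background-control readout: GAL4-UAS reporter transcript in transiently transfected HepG2 cells after 24 h compound exposure. Measured by RT-PCR, 6-FAM primer extension, HpaI digest and capillary electrophoresis; gain-of-signal fit versus DMSO.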

Assay [18] addresses Signal transducer and activator of transcription 3 (Homo sapiens) (UniProt P40763). In words: ATG_STAT3_CIS: Attagene CIS-FACTORIAL HepG2 Assay for human Signal Transducer and Activator of Transcription 3 (STAT3) (AID 2282963). To be noted: HepG2, Attagene cis-factorial STAT3 reporter transcription; actives raise or lower the signal. The method, boiled down: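 Readout: fluorescent reporter mRNA fragments resolved by capillary electrophoresis. Setup: HepG2 transfected with MRTUs reporting endogenous transcription-factor activity, dosed 24 h. Gain or loss of signal fitted bidirectionally against DMSO control.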

Assay [19] in a line: ATG_M_19_TRANS: Attagene TRANS-FACTORIAL HepG2 Assay for M19 Transcription Factor (Internal Marker) (AID 2282974; active = hit-call score of the fitted dose curve at least 0.9, where 1 is the maximum). To be noted: HepG2 Attagene TRANS-FACTORIAL M19 internal marker reporter. An outline of the steps: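 Reporter mRNA induction was measured in transfected HepG2 cells 24 h after dosing. Endpoint fitted upward relative to DMSO and serves as a background control within the multiplexed TRANS panel.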

Records with an inconclusive call do not appear. The source made the active and inactive calls. The calls were made as follows, unless noted: active = hit-call score of the fitted dose curve at least 0.9, where 1 is the maximum; inactive = score below 0.9.

By AC50 is commonly meant the concentration giving half of the maximal activity seen.

Sequence of Signal transducer and activator of transcription 3 (Homo sapiens) (P40763 whole entry, looked up, the tested form may be a part): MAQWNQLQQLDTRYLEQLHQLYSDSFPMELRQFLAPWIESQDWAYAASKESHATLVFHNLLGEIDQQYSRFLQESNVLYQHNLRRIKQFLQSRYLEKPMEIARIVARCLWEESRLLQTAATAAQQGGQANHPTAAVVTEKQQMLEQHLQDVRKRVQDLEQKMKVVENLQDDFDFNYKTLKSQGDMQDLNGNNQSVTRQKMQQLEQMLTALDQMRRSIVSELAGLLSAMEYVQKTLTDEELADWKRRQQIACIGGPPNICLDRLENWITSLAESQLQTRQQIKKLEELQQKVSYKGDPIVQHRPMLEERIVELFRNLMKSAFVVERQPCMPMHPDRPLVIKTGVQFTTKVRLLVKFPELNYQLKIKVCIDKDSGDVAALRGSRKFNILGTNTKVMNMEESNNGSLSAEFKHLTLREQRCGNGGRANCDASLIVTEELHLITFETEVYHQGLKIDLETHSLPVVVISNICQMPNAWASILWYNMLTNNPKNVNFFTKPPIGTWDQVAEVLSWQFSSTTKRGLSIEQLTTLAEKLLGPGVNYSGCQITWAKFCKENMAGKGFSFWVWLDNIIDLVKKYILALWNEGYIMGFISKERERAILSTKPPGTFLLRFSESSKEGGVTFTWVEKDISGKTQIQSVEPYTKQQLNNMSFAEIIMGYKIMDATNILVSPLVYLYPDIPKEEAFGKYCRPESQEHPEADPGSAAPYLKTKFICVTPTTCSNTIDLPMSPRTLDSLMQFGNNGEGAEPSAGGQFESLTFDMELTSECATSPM
Sequence of X-box-binding protein 1 (Homo sapiens) (P17861 whole entry, looked up): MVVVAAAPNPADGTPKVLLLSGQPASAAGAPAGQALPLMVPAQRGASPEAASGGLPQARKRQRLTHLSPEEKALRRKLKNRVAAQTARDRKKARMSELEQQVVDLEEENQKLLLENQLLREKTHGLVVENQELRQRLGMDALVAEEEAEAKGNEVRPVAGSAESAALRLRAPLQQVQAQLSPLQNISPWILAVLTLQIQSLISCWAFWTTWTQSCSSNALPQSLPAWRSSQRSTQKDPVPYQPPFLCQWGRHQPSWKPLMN
Sequence of Nuclear receptor subfamily 1 group I member 3 (Homo sapiens) (Q14994 whole entry, looked up, the tested form may be a part): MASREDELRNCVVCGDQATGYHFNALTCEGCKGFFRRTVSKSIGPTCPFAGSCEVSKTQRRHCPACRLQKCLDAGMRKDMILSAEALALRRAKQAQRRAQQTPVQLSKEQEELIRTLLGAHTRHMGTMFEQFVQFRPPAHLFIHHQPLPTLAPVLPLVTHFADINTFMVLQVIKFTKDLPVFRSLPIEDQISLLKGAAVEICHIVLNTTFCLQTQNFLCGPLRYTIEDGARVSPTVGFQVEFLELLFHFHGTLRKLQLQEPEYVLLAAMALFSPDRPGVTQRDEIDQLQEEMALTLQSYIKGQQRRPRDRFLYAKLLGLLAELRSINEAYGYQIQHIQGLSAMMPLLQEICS

In the case of `Cc1c(O)cccc1O`, the outcome in assay [1], in assay [2], in assay [4], in [5], in assay [6] and in assay [7] was inactive. Further, the call in assay [8], in assay [9], in assay [10], in assay [11], in assay [12] and in assay [13] was inactive. The call in assay [14], in assay [16] and in assay [17] was inactive. Also, the AC50 is 127 µM (active) in [3] and 46.1 µM (active) in assay [15].

On to `CC1(C)CCC[C@]2(C)[C@H]3CC(=O)O[C@]3(C)CC[C@@H]12`, for which the result in assay [1], in assay [2], in [4], in assay [5], in [6] and in assay [7] was inactive. In addition, the result in assay [18], in assay [10], in [11], in assay [12] and in [19] was inactive. Also, the AC50 in assay [3] is 3.61 µM (active); in assay [8], 32.3 µM (active); in assay [15] it was 2.7 µM (active).

Regarding `C=C[C@@]1(C)CC(=O)[C@]2(O)[C@@]3(C)[C@@H](O)CCC(C)(C)[C@@H]3[C@H](O)[C@H](OC(C)=O)[C@@]2(C)O1`, the AC50 in assay [1] is 0.803 µM (active); in assay [3], 0.433 µM (active); in assay [13], 2.1 µM (active); in assay [15], 2.1 µM (active). For the same compound, the compound was classed as inactive in assay [2], in [4], in assay [5], in assay [6], in assay [7] and in assay [8]. The outcome in [18], in [9], in assay [10], in assay [11], in [12] and in assay [16] was inactive.

For the compound `CC1=NN(c2ccc(S(=O)(=O)O)cc2)C(=O)C1N=Nc1ccccc1` (configuration not stated), the result in assay [1], in assay [2], in assay [4], in assay [5], in assay [6] and in [7] was inactive. In addition, the outcome in [8], in [9], in assay [10], in [11], in assay [12] and in assay [13] was inactive. Moreover, the call in assay [15] and in [16] was inactive. Further, the AC50 in assay [3] was 100 µM (active).

For the compound `O=C(O)CCCC(=O)O`, the result in [1], in assay [2], in assay [3], in assay [4], in [5] and in assay [6] was inactive. The compound was classed as inactive in assay [7], in [8], in [18], in assay [9], in assay [10] and in [11]. In addition, the call in assay [12], in assay [15] and in assay [16] was inactive.

As to `O=S(=O)(O)c1ccc(N=Nc2c(O)ccc3ccccc23)cc1`, the outcome in [1], in assay [2], in [4], in [5], in assay [6] and in [7] was inactive. Besides, the compound was called inactive in assay [8], in assay [18], in assay [9], in assay [10], in [11] and in [12]. For the same compound, the outcome in assay [13], in assay [15], in [16] and in assay [19] was inactive. In [3], the AC50 was 31.6 µM (active).

Turning to `CCCCCCOC(=O)CCCCC(=O)OCCCCCC`, the result in assay [1], in [2], in assay [4], in assay [5], in [6] and in assay [7] was inactive. In addition, the compound was called inactive in [8], in [18], in assay [9], in assay [10], in assay [11] and in assay [13]. In addition, the outcome in assay [15], in assay [16] and in [17] was inactive. The AC50 in [3] is 19.8 µM (active).

As to `O=C(OCCc1ccccc1)c1ccccc1`, the outcome in assay [1], in assay [2], in assay [3], in assay [4], in assay [5] and in [6] was inactive. The compound was classed as inactive in [7], in assay [8], in assay [18], in assay [10], in assay [11] and in assay [12]. For the same compound, the call in assay [13], in assay [14], in assay [15], in [16] and in assay [19] was inactive.

These data come from PubChem BioAssay (EPA / NIEHS).
